Experiments:
Conditions in all cases: concentration: 1 μM, replicates: in singlicate; n = 1
[1] = system: T1, MRCKB
T1 construct: gene CDC42BPB

[2] = system: MST1R
[3] = system: T2, MST1
T2 construct: gene STK4

[4] = system: T3, MST2
T3 construct: gene STK3

[5] = system: T4, MST3
T4 construct: gene STK24

[6] = system: MST4
[7] = system: MTOR
[8] = system: MUSK
[9] = system: MYLK2
[10] = system: MYLK4
[11] = system: MYLK
[12] = system: MYO3A
[13] = system: MYO3B
[14] = system: T5, NDR1
T5 construct: gene STK38

[15] = system: NDR2
[16] = system: NEK10
[17] = system: NEK11
[18] = system: NEK1
[19] = system: NEK2
[20] = system: NEK3
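Note: KINOMEscan kinase panel screen.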

| Compound | %Inh [1] [%] | %Inh [2] [%] | %Inh [3] [%] | %Inh [4] [%] | %Inh [5] [%] | %Inh [6] [%] | %Inh [7] [%] | %Inh [8] [%] | %Inh [9] [%] | %Inh [10] [%] | %Inh [11] [%] | %Inh [12] [%] | %Inh [13] [%] | %Inh [14] [%] | %Inh [15] [%] | %Inh [16] [%] | %Inh [17] [%] | %Inh [18] [%] | %Inh [19] [%] | %Inh [20] [%] |
| --- | --- | --- | --- | --- | --- | --- | --- | --- | --- | --- | --- | --- | --- | --- | --- | --- | --- | --- | --- | --- |
| Cc1nnc(-c2ccc(C)c(-c3ccc(C(=O)O)cc3)c2)o1 [GW608005] | 0 | 17 | 0 | 0 | 0 | 0 | 0 | 5 | 2 | 3 | 5 | 0 | 0 | 9 | 0 | 0 | 5 | 0 | 19 | 0 |
| O=C(Nc1n[nH]c2cc(-c3ccccc3F)ccc12)C1CC1 [SB-733371] | 0 | 0 | 1 | 0 | 0 | 0 | 0 | 1 | 90 | 4 | 0 | 22 | 0 | 37 | 2 | 0 | 12 | 0 | 0 | 16 |
| O=c1cc(N2CCOCC2)nc2n(Cc3ccc(F)c(Cl)c3)ccn12 [GSK2297099] | 0 | 13 | 0 | 16 | 0 | 0 | 12 | 5 | 0 | 3 | 9 | 8 | 0 | 9 | 0 | 0 | 0 | 0 | 0 | 13 |
| COC(=O)c1c(-c2ccccc2)c2cc(Br)ccc2c(=O)n1Cc1ccc(NC(=O)CCC(=O)O)cc1 | 0 | 43 | 12 | 27 | 7 | 0 | 32 | 0 | 0 | 1 | 29 | 100 | 0 | 0 | 0 | 0 | 0 | 0 | 0 | 13 |
| COc1ccc(-c2cc3c(C)nc(N)nc3n([C@H]3CC[C@H](O)CC3)c2=O)cn1 | 30 | 0 | 0 | 0 | 2 | 0 | 99 | 0 | 4 | 0 | 98.8 | 0 | 0 | 0 | 0 | 0 | 0 | 0 | 0 | 16 |
| Nc1nc(N)c2nc(-c3ccccc3)[nH]c2n1 [SKF-12778] | 0 | 0 | 4 | 32 | 13 | 10 | 26 | 18 | 2 | 1 | 0 | 0 | 19 | 33 | 0 | 58 | 13 | 0 | 0 | 0 |
| CC(C)(C)c1ccc(C(=O)Nc2cn3cc(-c4ccccc4)ccc3n2)cc1 | 0 | 26 | 0 | 43 | 0 | 0 | 45 | 0 | 34 | 0 | 23 | 0 | 0 | 35 | 0 | 0 | 0 | 0 | 0 | 36 |
| O=C(NCc1cccs1)c1cc(C(=O)c2c(Cl)cccc2Cl)c[nH]1 [GW823670] | 0 | 0 | 15 | 0 | 0 | 0 | 0 | 2 | 0 | 4 | 0 | 0 | 18 | 26 | 14 | 0 | 0 | 15 | 0 | 20 |
| Cl.NS(=O)(=O)c1cccc(Nc2cc(-c3ccc(F)cc3)n[nH]2)c1 [GW824645] | 0 | 0 | 29 | 14 | 0 | 9 | 39 | 0 | 9 | 12 | 0 | 0 | 0 | 47 | 5 | 8 | 0 | 0 | 0 | 14 |
| CCS(=O)(=O)c1ccc(OC)c(Nc2ncc(-c3ccc(F)cc3)o2)c1.Cl [GW591947] | 0 | 33 | 0 | 2 | 0 | 0 | 5 | 2 | 2 | 0 | 0 | 6 | 0 | 10 | 0 | 9 | 0 | 0 | 0 | 0 |
| Cc1cccc(-c2nc(Nc3ccc4c(cnn4C)c3)c3ccccc3n2)n1 [GW876731] | 34 | 0 | 0 | 0 | 0 | 9 | 0 | 2 | 0 | 33 | 0 | 0 | 0 | 17 | 68 | 0 | 46 | 0 | 14 | 0 |
| O=C(NCCNc1ccnc(Nc2ccc(F)cc2)n1)Nc1ccc2c(c1)OCO2 [GSK1379882] | 0 | 6 | 0 | 22 | 11 | 0 | 11 | 0 | 15 | 9 | 23 | 32 | 0 | 10 | 20 | 0 | 7 | 0 | 7 | 16 |
| COc1ccc(-c2cc3c(C)nc(N)nc3n([C@H]3CC[C@H](OCCO)CC3)c2=O)cn1 | 0 | 0 | 6 | 0 | 23 | 0 | 96.3 | 0 | 2 | 7 | 0 | 0 | 25 | 11 | 0 | 22 | 0 | 0 | 0 | 19 |
| CN1C(=O)C(Nc2ccccc2)=C(c2ccccc2)C1=O [SB-300079] | 0 | 0 | 0 | 0 | 0 | 0 | 26 | 0 | 5 | 28 | 0 | 0 | 0 | 39 | 0 | 7 | 4 | 0 | 0 | 21 |
| COc1cc2ncn(-c3cc(OCc4ccc(S(C)(=O)=O)cc4)c(C(N)=O)s3)c2cc1OC [GW869979] | 0 | 0 | 0 | 44 | 7 | 14 | 6 | 0 | 0 | 8 | 46 | 0 | 0 | 25 | 4 | 29 | 14 | 0 | 0 | 14 |
| COc1cc2ncn(-c3cc(OCc4ccncc4Br)c(C(N)=O)s3)c2cc1OC [GW854278] | 0 | 74 | 0 | 23 | 34 | 24 | 9 | 4 | 0 | 70 | 72 | 0 | 9 | 0 | 17 | 0 | 0 | 0 | 33 | 29 |
| COC(=O)c1c(-c2ccccc2)c2cc(C)ccc2c(=O)n1Cc1ccccc1 | 0 | 31 | 0 | 21 | 0 | 0 | 0 | 12 | 0 | 0 | 0 | 0 | 0 | 0 | 0 | 0 | 0 | 0 | 0 | 24 |

Source: article PMC5540273 (PLoS ONE, 2017)
